Structures are written as SMILES. Compounds without any hit were thinned out: in the full panel of roughly 83,000, 20% have a hit.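 Assay: single dose, 48 h. Readout: percent growth (0 = no net growth; negative = cell death). Active: <10.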 A number with no mark means an inactive call.

In the first assay the test system is HS 578T breast. Nature of the assay: NCI-60 one-dose screen, 48 h (100 = growth as untreated, 0 = no growth, -100 = all killed). To be noted: 10 µM unless noted.
For `Clc1ccc(-c2noc(/C=C\c3ccccc3)n2)cc1`, the growth is 119%.

Turning to `CC(=O)NCNC(C)=O`, the growth was 111%. For the compound `CCOC(=O)c1ccc(C(C)(C)C)cc1`, the growth is 114%. On the same count and under the same terms, then `NC(=S)N/N=C/c1ccc(Cl)cc1`, with 112%; and `Cc1ccc(NC(=O)c2ccccc2Cl)cc1`, with 103%; and `Oc1ccc(N=Cc2ccc(OCc3ccccc3)cc2)cc1`, with 104%. Still for that read-out and setting: then `COc1nc(Nc2cccc(C(F)(F)F)c2)nc(OC)n1`, with 98.6%; and `C=C1SC(=Nc2c(C)cccc2C)N(c2nc(Cl)nc(Cl)n2)C12CCCCC2`, with 113%.

Consider `O=C(CCl)Nc1ccccc1SCc1cc(Cl)cc2c1OCOC2`, for which the growth is 102%. Still for that read-out and setting: then `Cc1c(-c2ccc(C3CCCCC3)cc2)nc2ccc(F)cc2c1C(=O)O`, with 75.3%.

`C[n+]1cc2cc3c(cc2c2ccccc21)OCO3`: the growth is 42.1%. Still for that read-out and setting: then `CCCC(=O)CC(=O)c1ccccc1`, with 106%; and `O=C(O)Cc1ccc(Cl)cc1`, with 99.6%. For the compound `CC(C)(CC(=O)O)CC(=O)O`, the growth is 111%.

As to `O=C1NC(=O)C(c2ccccc2)O1` (stereo not given), the growth was 117%. Take `COC1OC(COC(C)=O)C(OC(C)=O)C(OC(C)=O)C1OC(C)=O` (stereo not given): the growth was 101%. Same read-out and setting: as for `C#CCSc1nnnn1-c1ccccc1`, the figure is 102%.

Another assay has as its system NCI/ADR-RES ovarian. The description is as above. As to conditions: 10 µM unless noted.
For the compound `O=C(CCl)Oc1ccc([N+](=O)[O-])cc1`, the growth is 105%. The same measure, in the same setting: then `Clc1cccc(Cl)c1CSc1nc2ccccc2n2cccc12`, with 101%. On the same count and under the same terms, as for `Cc1cccnc1NC1OC(=O)c2ccccc21` (stereo not given), the figure is 103%; as for `COc1cc(OC)c(NC(=O)C(Sc2nc(C)cc(C)c2C#N)c2ccccc2)cc1Cl` (stereo not given), 96.9%. `COc1ccc(/C=N/NC(=O)COCC(=O)N/N=C/c2ccc(OC)cc2)cc1`: the growth is 112%. On the same count and under the same terms, then `Nc1ccccc1SC1CC(=O)N(c2ccc(Cl)c(Cl)c2)C1=O` (stereo not given), with 95.7%. In the case of `CC(C)c1ccccc1NC(=O)N1CCC(C(C)C)CC1`, the growth is 111%.

For `FC(F)(F)c1cc(NC2=NCCN=C(Nc3cc(C(F)(F)F)cc(C(F)(F)F)c3)SS2)cc(C(F)(F)F)c1`, the growth was 59.6%. Still for that read-out and setting: as for `CC(CCC#N)(CCC#N)C(=O)c1ccccc1`, the figure is 106%; as for `CCCCCCCCNC(=O)C(C)C`, 117%; as for `CCCCCCCCCCCCCCCCCC(=O)NCCNC(=O)CCCCCCCCCCCCCCCCC`, 93.9%. Still for that read-out and setting: as for `C=CCC(OC(C)=O)c1ccc(C(C)C)cc1` (stereo not given), the figure is 107%; as for `CC(=O)c1cc(O)ccc1O`, 92.8%; as for `CCCNS(=O)(=O)c1ccc(Cl)cc1`, 101%. The same measure, in the same setting: then `S=c1nc(-c2ccccn2)c(-c2ccccn2)n[nH]1`, with 102%; and `CCOc1ccc(C(=O)NCC(C)C)cc1`, with 111%; and `O=C(O)c1cccc(-n2ncc(Cl)c(Cl)c2=O)c1`, with 110%. `Cn1/c(=N\N=C\c2ccccc2OCCO)sc2ccccc21`: the growth was 109%.

Take `Clc1ccc(-c2noc(/C=C\c3ccccc3)n2)cc1`: the growth is 108%. Same read-out and setting: as for `CC(=O)Nc1ncc(S(=O)(=O)c2ccc([N+](=O)[O-])cc2)s1`, the figure is 118%. As to `CC(=O)NCNC(C)=O`, the growth was 111%. On the same count and under the same terms, as for `CCOC(=O)c1ccc(C(C)(C)C)cc1`, the figure is 108%; as for `NC(=S)N/N=C/c1ccc(Cl)cc1`, 100%; as for `Cc1ccc(NC(=O)c2ccccc2Cl)cc1`, 111%.

On to `C=CCC(OC(C)=O)c1ccc(OC)c(OC)c1` (stereo not given), for which the growth was 116%.

As for `Oc1ccc(N=Cc2ccc(OCc3ccccc3)cc2)cc1`, the growth is 95.6%. The same measure, in the same setting: then `COc1nc(Nc2cccc(C(F)(F)F)c2)nc(OC)n1`, with 104%; and `C=C1SC(=Nc2c(C)cccc2C)N(c2nc(Cl)nc(Cl)n2)C12CCCCC2`, with 105%; and `O=C(CCl)Nc1ccccc1SCc1cc(Cl)cc2c1OCOC2`, with 101%. On to `Cc1c(-c2ccc(C3CCCCC3)cc2)nc2ccc(F)cc2c1C(=O)O`, for which the growth was 45.7%. Same read-out and setting: as for `C[n+]1cc2cc3c(cc2c2ccccc21)OCO3`, the figure is 106%; as for `CCCC(=O)CC(=O)c1ccccc1`, 100%. On the same count and under the same terms, then `O=C(O)Cc1ccc(Cl)cc1`, with 109%. The same measure, in the same setting: as for `CC(C)(CC(=O)O)CC(=O)O`, the figure is 99.9%; as for `CCOC(=O)C(C#N)=C1CCN(C)CC1`, 115%. For the compound `O=C1NC(=O)C(c2ccccc2)O1` (stereo not given), the growth is 97.8%. Still for that read-out and setting: then `COC1OC(COC(C)=O)C(OC(C)=O)C(OC(C)=O)C1OC(C)=O` (stereo not given), with 95.2%.

As for `C#CCSc1nnnn1-c1ccccc1`, the growth is 86.7%.
